This note sets out measurements from PubChem BioAssay AID602229 (The Scripps Research Institute Molecular Screening Center, 2012).

The whole screen tested about 360,000 compounds, of which about 1,300 (0.36%) were called active.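 How the source made its calls: active means inhibition above the mean of all tested compounds plus 3 SD (cut at about 70% in these data); inactive means the rest.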 The entries come from a sample that favours actives as a whole.

For this experiment, the target named is Photoreceptor-specific nuclear receptor (Homo sapiens) (UniProt Q9Y5X4). The experiment in a line: NR2E3 agonists in two-hybrid cells, primary screen, cell-based, luminescence, CHO-S, Gal4-NCOR/VP16-NR2E3 (AID 602229).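 Further: 0% = DMSO with NR2E3 transfected cells and 100% = cells lacking NR2E3 construct; higher means lower luciferase signal from less NR2E3 corepressor binding.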 The note with it: luciferase, at 3.98 µM, active compounds read high.
Sequence of Photoreceptor-specific nuclear receptor (Homo sapiens) (Q9Y5X4 whole entry, looked up, the tested form may be a part): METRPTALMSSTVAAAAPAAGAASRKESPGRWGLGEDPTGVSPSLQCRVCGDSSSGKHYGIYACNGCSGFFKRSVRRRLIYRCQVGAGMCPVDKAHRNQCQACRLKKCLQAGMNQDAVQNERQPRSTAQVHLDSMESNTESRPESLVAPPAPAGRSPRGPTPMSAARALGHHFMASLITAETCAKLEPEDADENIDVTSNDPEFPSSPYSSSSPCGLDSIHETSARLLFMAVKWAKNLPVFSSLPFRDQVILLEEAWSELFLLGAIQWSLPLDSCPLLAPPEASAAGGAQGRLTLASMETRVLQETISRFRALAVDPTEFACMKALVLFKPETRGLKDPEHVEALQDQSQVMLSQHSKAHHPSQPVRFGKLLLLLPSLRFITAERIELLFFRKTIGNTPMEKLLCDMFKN
For the compound `Cc1ccc(S(=O)(=O)N2[C@@H](c3ccc(Br)cc3)C(C(=O)O)=C[C@H]2CC2CCCC2)cc1`, the inhibition of corepressor binding is 77.4% (active).
For `CC(=O)Nc1ccc(S(=O)(=O)NCC(=O)OCc2cc(=O)oc3ccc4ccccc4c23)cc1` the value was -8.3% (inactive).
For `COc1ccc(S(=O)(=O)NCCOc2ccccc2)cc1F` the value was -29.5% (inactive); for `COc1cccc(N(CC(=O)NC2CCCC2)C(=O)CCCC(=O)Nc2ccccn2)c1`, -5.7% (inactive); for `Cc1ccc(NC(=O)CN(C)CC(=O)Nc2cccc(F)c2)cc1[N+](=O)[O-]`, 84.2% (active).
For `O=C(CCc1nnc2ccc(NCCCN3CCCC3=O)nn12)NCc1ccccc1Cl` the value was 8.39% (inactive).
Consider `COc1ccc(CC(=O)NC2CCSc3ccccc32)cc1OC` (stereo unspecified), for which the inhibition of corepressor binding is -3.29% (inactive).
For `Cc1cc(C)c(C)c(S(=O)(=O)Nc2cccnc2)c1C` the value was -21.1% (inactive); for `CCCN(CC(=O)Nc1ccc(OC)c(OC)c1)CC(=O)Nc1ccc(F)c(F)c1F`, -8.16% (inactive).
For `CC[C@H]1CN2CCc3cc(OC)c(OC)cc3[C@@H]2C[C@@H]1C[C@H]1NCCc2cc(OC)c(OC)cc21` the value was 104% (active).
The result for `Cc1ccc(S(=O)(=O)NCc2nc3ccccc3c(=O)n2N)cc1` reads 22.2% (inactive); that for `Cc1ccc(S(=O)(=O)N2CCCC(C(=O)N3CCN(C)CC3)C2)cc1` (stereo unspecified), -11.8% (inactive); that for `CCOC(=O)c1sc(C)c2c1NC(C)(c1cccc3ccccc13)NC2=O` (stereo unspecified), -1.53% (inactive).
Turning to `C[C@@H]1NC(=O)c2cc([N+](=O)[O-])cc(F)c2NCCC[C@@H](C(N)=O)NC(=O)[C@H](CC(N)=O)NC1=O`, the inhibition of corepressor binding was -1.65% (inactive).
For `CCOC(=O)C1CCCN(C(=O)c2cc(-c3cccs3)oc2C)CC1` (stereo unspecified) the value was -1.14% (inactive); for `O=C(CN1CCSCC1)N/N=C/c1ccc(F)cc1F`, -6.92% (inactive).
The result for `COC(=O)c1cc(S(=O)(=O)NCC2CCN(Cc3ccc(Cl)cc3)CC2)cn1C` reads 16.9% (inactive); that for `CCCCC(=O)N(c1ccc(OC)cc1)C1C=CS(=O)(=O)C1` (stereo unspecified), -26% (inactive).
The result for `COc1ccc(S(=O)(=O)N2CCN(C(C)C(=O)Nc3ccc(C(C)C)cc3)CC2)cc1` (stereo unspecified) reads 94.6% (active); that for `Cc1[nH]n(C(N)=S)c(=O)c1N=Nc1ccc(Cl)cc1Cl`, -3.9% (inactive); that for `O=C(C1CCN(S(=O)(=O)c2ccc(Br)s2)CC1)N1CCN(c2ccccc2)CC1`, -1.63% (inactive).
With `CCCc1cc(=O)[nH]c(SCC(=O)c2c(N)n(CC(C)C)c(=O)n(C)c2=O)n1`, the inhibition of corepressor binding is 5.16% (inactive).
For `Cc1ccc(NS(=O)(=O)c2ccc3c(c2)n(C)c(=O)c(=O)n3C)c(C)c1` the value was 10.7% (inactive); for `CC(C)N=C1CCCC1C(=S)SSC(=S)C1CCCC1=NC(C)C` (stereo unspecified), 82.3% (active).
For `CCCC(=O)N1CCC1(C)C(=O)Nc1ccc(-n2cncn2)cc1` (stereo unspecified) the value was 1.35% (inactive); for `O=S(=O)(Nc1ccc(-c2ccc(N3CCOCC3)nn2)cc1)c1cc(Cl)ccc1Cl`, -41.5% (inactive); for `CSc1ncccc1C(=O)Nc1nc2ccc(F)cc2s1`, 47.5% (inactive).
For `Cc1nc2c(OCc3cccc(Cl)c3)cccn2c1N(C)CC1CC1` the value was 79.4% (active).
On to `CC1CCN(CCCn2c(SCC(=O)NC3CCCC3)nc3ccccc3c2=O)CC1`, for which the inhibition of corepressor binding was -14.7% (inactive).
The result for `COc1ccc(OCCNS(=O)(=O)Cc2ccccc2)cc1` reads -15.6% (inactive).
`N#CC1=C(N)Oc2[nH]c(=S)[nH]c(=O)c2C12C(=O)Nc1ccccc12` (stereo unspecified): the inhibition of corepressor binding was -7.36% (inactive).
The result for `COc1ccccc1-c1nn(Cc2ccccc2)cc1C(=O)N1CCN(c2ncccn2)CC1` reads -28.8% (inactive); that for `O=C1C=C(c2cc(C(F)(F)F)cc(C(F)(F)F)c2)C[C@@H](c2ccc3c(c2)OCO3)C1`, -2.34% (inactive).
The result for `CCOC(=O)C1=C(CNC2CCCCC2)NC(=O)NC1c1cc(C)ccc1C` (stereo unspecified) reads -26.1% (inactive); that for `COc1ccc(S(=O)(=O)NCCCCOc2ccc(Cl)cc2)cc1`, 96.7% (active); that for `CCCOC(=O)c1[nH]c2c(c1C)C(=O)CC(c1cccs1)C2` (stereo unspecified), 2.46% (inactive).
As to `COc1ccccc1OCCNC(=O)CCNC(=O)c1ccccc1Cl`, the inhibition of corepressor binding was -15.5% (inactive).
As to `COc1ccc(CNc2ncnc3ccccc23)cc1`, the inhibition of corepressor binding is 96.1% (active).
For `COc1cc(OC)cc(C(=O)NC(=S)N2CCN(c3ccc(C(F)(F)F)cc3[N+](=O)[O-])CC2)c1` the value was -27.8% (inactive); for `O=C(Nc1nnc(-c2ccc(Cl)cc2)o1)c1ccccc1Br`, -48% (inactive).
The result for `COc1cc(C(=O)NCc2ccc(-n3cccc3)cc2)cc(OC)c1OC` reads 11.4% (inactive); that for `CC(C)C1Nc2c(C(=O)O)cccc2C(Nc2ccccc2C(=O)O)C1(C)C` (stereo unspecified), 6.02% (inactive); that for `O=C(/C=C/c1ccc(F)cc1)NC(=S)NNC(=O)c1cccnc1`, -36.2% (inactive).
The result for `CC(C(=O)N1CCOCC1)N1c2cccc3cccc(c23)S1(=O)=O` (stereo unspecified) reads -0.03% (inactive); that for `COc1ccc(NS(=O)(=O)c2ccc(N3CCN(CCO)CC3)c([N+](=O)[O-])c2)cc1`, 17.4% (inactive); that for `Oc1c(Cl)cc(Cl)c(Cl)c1Cc1c(O)c(Cl)cc(Cl)c1Cl`, 90.7% (active).
As for `Cn1nccc1C(=O)NC1CCCc2c1cnn2-c1ccccc1F` (stereo unspecified), the inhibition of corepressor binding is 105% (active).
For `C=CCNC(=O)c1ccccc1SCc1c(C)noc1C` the value was -20.3% (inactive); for `CCCCC[C@@H]1C=C(C(=O)O)[C@H](c2ccc(C#N)cc2)N1S(=O)(=O)c1ccc(C)cc1`, -8.3% (inactive).
The result for `O=C(CCC1CCCC1)N=C1SC2CS(=O)(=O)CC2N1Cc1ccccc1` (stereo unspecified) reads -16.6% (inactive); that for `CN(C)c1ccc(NC(=O)CSc2n[nH]c(-c3ccco3)n2)cc1`, -21.3% (inactive).
For `CCOc1ccc(S(=O)(=O)N2CCCCCC2)c2ccccc12` the value was 75.7% (active).
With `OC[C@@H]1CN(Cc2ccc(F)cc2)C[C@H](n2cnc3c(NC4CCCC4)ncnc32)O1`, the inhibition of corepressor binding is -45.5% (inactive).
The result for `CCNC(=O)CCc1nc(-c2ccc(C(C)(C)C)cc2)no1` reads 75.3% (active); that for `NS(=O)(=O)c1cc(C(=O)NCCOc2ccccc2)c(Cl)cc1Cl`, 16% (inactive).
For `Cc1ccnc(NC(=O)C2CCN(S(=O)(=O)c3c(C)c(C)cc(C)c3C)CC2)c1` the value was 80.9% (active); for `CCOc1ccc(NC(=O)CN(C)C(=O)COc2cccc(CC)c2)cc1OCC`, 2.58% (inactive); for `CCCCCCCCCCCCC(NC(C)=O)(C(=O)OCC)C(=O)OCC`, 34.1% (inactive).
For `COc1ccc(S(=O)(=O)N2CCCC2)c(C)c1C` the value was -29.4% (inactive); for `CCOC(=O)N1CCN(C(=O)C2CCCN(c3ncnc4c3sc3cccc(F)c34)C2)CC1` (stereo unspecified), -2.23% (inactive); for `O=S1(=O)CC(N2CCSCC2)CN1Cc1cn(Cc2cccc(Cl)c2)nn1` (stereo unspecified), -19.4% (inactive).
Regarding `CCn1c(/C=C/c2ccc([N+](=O)[O-])o2)nc2ccccc2c1=O`, the inhibition of corepressor binding was 9.98% (inactive).
Take `O=C(NC(Nc1nc2ccc([N+](=O)[O-])cc2s1)(C(F)(F)F)C(F)(F)F)c1ccccc1`: the inhibition of corepressor binding is 102% (active).
The result for `O=C(CN(CC1CCCO1)C(=O)CNS(=O)(=O)c1ccccc1)NCc1ccccc1` (stereo unspecified) reads -7.79% (inactive).
For `CC(=O)N1CCCc2cc(S(=O)(=O)N3CCCC(C(=O)N4CCN(c5cccc(Cl)c5)CC4)C3)ccc21` (stereo unspecified) the value was 97.5% (active).
For `CCN(Cc1ccccc1)S(=O)(=O)c1cc2c3c(c1)CCN3C(=O)CC2`, the inhibition of corepressor binding is 13.4% (inactive).
On to `Cc1cc(C(=O)OCC(=O)Nc2ccccc2Cl)c(C)o1`, for which the inhibition of corepressor binding was -11.3% (inactive).
With `COCC(=O)N1CCc2ccc(NC(=O)c3ccccc3Cl)cc2C1`, the inhibition of corepressor binding was -6.67% (inactive).
The result for `COc1cc(NC(=O)c2ccccc2NS(=O)(=O)c2ccc(Cl)s2)cc(OC)c1` reads 97.8% (active); that for `COC(=O)c1ccc(NS(=O)(=O)c2cc3c4c(c2)C(C)C(=O)N4CCC3)cc1` (stereo unspecified), -17.2% (inactive).
The result for `CCCn1c(C)cc(C(=O)COC(=O)c2c(C)nn(-c3ccccc3)c2C)c1C` reads 17.1% (inactive).
For `CC1(C)O[C@@H]2CC3C4C[C@H](F)C5=CC(=O)C=CC5(C)C4C(O)CC3(C)[C@]2(C(=O)CO)O1` (stereo partly specified) the value was 7.42% (inactive).
Turning to `O=C(CN1CCC(NC(=O)C2CC2)CC1)Nc1ccccc1[N+](=O)[O-]`, the inhibition of corepressor binding was -17.5% (inactive).
The result for `COc1cc(C2/C(=C(\O)c3ccc4c(c3)CC(C)O4)C(=O)C(=O)N2c2nnc(C)s2)cc(OC)c1OC` (stereo unspecified) reads -19.5% (inactive); that for `Cc1ccc(O/C=C2\OC(=O)c3ccccc32)cc1`, -37.1% (inactive); that for `C=C(Br)CN1CCN(CC(=C)Br)CC1`, -7.79% (inactive).
In the case of `N#Cc1cccc(CSc2nnc(CCCO)n2-c2ccccc2)c1`, the inhibition of corepressor binding is 1.83% (inactive).
For `CCCCn1nnnc1C(c1ccccc1)N1CCN(c2ccccc2OC)CC1` (stereo unspecified) the value was -15.1% (inactive).
The result for `COC(=O)c1sccc1NC(=O)CSc1ccccc1NS(=O)(=O)c1cc(Cl)ccc1Cl` reads 89.8% (active); that for `COc1cccc(CNC(=O)CCN2C(=S)NC(C)(C)CC2C)c1` (stereo unspecified), 9.24% (inactive).
For `CCCC(=O)Nc1nnc(CC(=O)OCC)s1` the value was 12.6% (inactive).
Turning to `NC(=O)COC(=O)c1ccc2c(c1)C(=O)N(Cc1ccco1)C2=O`, the inhibition of corepressor binding is -5.79% (inactive).
For `CCOCCCNC(=O)C(=O)NCCCOCC` the value was 8.99% (inactive); for `O=C(CCc1ccc(S(=O)(=O)NC2CCCCC2)cc1)NCc1ccccc1`, 9.81% (inactive); for `CN(O)C(=S)c1ccccc1`, 98.8% (active).
For `Cc1cc2oc(=O)cc(CN(C)Cc3ccc(OC(F)F)cc3)c2cc1Cl` the value was -26% (inactive).
The result for `CC1(C(=O)NS(=O)(=O)c2ccc(Cl)cc2)CCN1C(=O)CC1CCCC1` (stereo unspecified) reads 9.74% (inactive); that for `CCOC(=O)C(CO)NC(=O)C1(NC(C)=O)CCCC1` (stereo unspecified), -34.7% (inactive).
`OC[C@@H]1CN(Cc2ccc(-c3ccccc3)cc2)C[C@H](n2cnc3c(NC4CCCC4)ncnc32)O1`: the inhibition of corepressor binding is 91.4% (active).
For `Cc1ccc(OCc2nnc(SC3CCc4ccccc4C3=O)n2C)cc1` (stereo unspecified) the value was -9.34% (inactive); for `Cc1ccc(-c2cnc(C(O)c3cc(Cl)cc(Cl)c3)[nH]2)cc1` (stereo unspecified), -10.6% (inactive).
